A selection: hits, their analogues and other compounds. The true share with any hit is near 28%.
Mac1 fbg inh: inhibitors of human CD11b/CD18 binding to fibrinogen; 93,000 compounds, 0.54% hits; K562 CD11b/CD18 adhesion to fibrinogen, ATPlite luminescence; Mn2+ added to activate the integrin; AID 1497; inhibition, % at 10 µM;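 active = primary inhibition of 50% or more at 10 µM, then 40% or more on retest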
CD11b adhes enh: increases human CD11b/CD18 adhesion to fibrinogen; P05107+P11215; K562 CD11b/CD18 adhesion to fibrinogen, ATPlite luminescence; activation, % at 10 µM; 93,000 compounds, 0.07% hits; AID 1499;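 active = 10 µM primary screen giving 50% or more activity, confirmed by 40% or more on retest at that dose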
CYP2C19 act: increases human CYP2C19 enzyme activity; activation factor at 5 µM; recombinant CYP2C19, luciferin-H EGE luminescence; stronger effect = higher value; 0 = fully inhibited enzyme, 1 = untreated enzyme; 96,000 tested, under 10 active; P33261; AID 1025;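 active = activation factor of at least 2 at 5 µM in the primary screen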;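 also: 0 = wells with 2.5 mM tranylcypromine and 1 = vehicle-only wells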
CYP2C9 activ: CYP2C9 (human) activation; P11712; recombinant CYP2C9, luciferin-H conversion, luminescence; stronger effect = higher value; factor 1 = untreated enzyme, 0 = blocked; activation factor at 5 µM; 96,000 compounds, 1.4% hits;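 active = activation factor of 2 or more for CYP2C9 at a 5 µM dose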;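 also: 0 = sulfaphenazole-blocked wells and 1 = vehicle-only wells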
Target sequence (P11712 whole entry, looked up): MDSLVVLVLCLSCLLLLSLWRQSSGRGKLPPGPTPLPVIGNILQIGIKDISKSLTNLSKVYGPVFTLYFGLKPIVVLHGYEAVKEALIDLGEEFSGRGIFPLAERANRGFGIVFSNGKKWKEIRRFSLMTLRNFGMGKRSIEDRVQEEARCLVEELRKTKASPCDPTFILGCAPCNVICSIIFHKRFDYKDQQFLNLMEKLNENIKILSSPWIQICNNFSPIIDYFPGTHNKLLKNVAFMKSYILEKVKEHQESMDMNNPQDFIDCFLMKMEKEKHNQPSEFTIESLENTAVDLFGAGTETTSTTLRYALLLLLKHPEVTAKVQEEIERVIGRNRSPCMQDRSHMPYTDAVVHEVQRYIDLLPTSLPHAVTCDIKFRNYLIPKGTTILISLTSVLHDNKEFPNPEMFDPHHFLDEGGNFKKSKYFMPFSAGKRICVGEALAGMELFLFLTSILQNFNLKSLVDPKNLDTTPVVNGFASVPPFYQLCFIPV
CYP2C9 inh: inhibitors of human CYP2C9. P11712. CYP2C9 Supersomes, luciferin-H conversion, luminescence. inhibition, % at 5 µM. 96,000 compounds, 20% hits;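 active = blocking of liver enzyme CYP2C9 beyond about 50% at 5 µM, limit read from the data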
CYP2C19 inh: inhibitors of human CYP2C19 | P33261 | CYP2C19 Supersomes, luciferin-H EGE luminescence, 30 min | inhibition, % at 5 µM | 96,000 compounds, 21% hits | AID 778;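 active = CYP2C19 inhibition above a set limit at 5 µM in the primary screen, cut at about 50% in these data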;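 also: plate controls were negative control wells for no effect and 2.5 mM tranylcypromine positive control for full effect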
The depositor's hits bear a star; . = no result shown.

SMILES | Mac1 fbg inh | CD11b adhes enh | CYP2C19 act | CYP2C9 activ | CYP2C9 inh | CYP2C19 inh
COc1ccccc1NC(=O)CSc1nnc(-c2ccccc2)o1 | 0 | 0 | 0.4 | 0.9 | 15 | 59*
COc1cccc(-c2csc(N3CCN(Cc4ccccc4)CC3)n2)c1 | 42 | 0 | 0.9 | 0.8 | 24 | 13
COc1nc(-c2ccc(C)cc2)ccc1-c1noc(-c2cccnc2)n1 | -10 | 0 | 0.7 | 0.6 | 42 | 27
c1ccc(C2=Nn3c(nnc3-c3n[nH]c4c3CCC4)SC2)cc1 | -11 | 1 | 0.5 | 0.9 | 11 | 50
CCOC(=O)C(NC(=O)c1ccc(OC)cc1)(N1CCOCC1)C(F)(F)F (stereo unspecified) | -32 | -1 | 0.7 | 0.4 | 63* | 35
COc1cc(C(=S)N2CCCCC2)ccc1OCC(=O)N1CCCC1 | -26 | 2 | 0.8 | 0.7 | 32 | 24
CCN(CC)CCCNc1oc(-c2cccc(Cl)c2)nc1C#N | . | . | 0.9 | 0.9 | 11 | 10
CCOc1cc(C)c(Cl)cc1S(=O)(=O)n1cnc2ccccc21 | 21 | -3 | 0.7 | 1 | 0 | 25
O=c1c(Cl)c(N2CCN(c3ccc(F)cc3)CC2)cnn1C12CC3CC(CC(C3)C1)C2 | 32 | 3 | . | . | . | .
COc1ccc(C(=O)N2CCCC(c3nc(-c4cccs4)no3)C2)cc1 (stereo unspecified) | 7 | -2 | 0.2 | 0.3 | 74* | 84*
CC(C)c1ccc(S(=O)(=O)/N=C2/C=C(Sc3ncn[nH]3)C(=O)c3ccccc32)cc1 | 102* | -4 | . | . | . | .
Brc1ccc(OCCCN2CCOCC2)cc1 | -50 | -3 | 0.2 | 1 | 3 | 78*
O=C(NC1CCCCC1)C(c1ccc(F)cc1)N(C(=O)c1cccs1)c1ccc2c(c1)OCO2 (stereo unspecified) | -18 | 35 | 1.1 | 0.9 | 14 | -5
CCOC(=O)C(=O)c1csc(NC(=O)COc2ccc(N(C)S(=O)(=O)c3ccc(F)cc3)cc2)n1 | -17 | -1 | 0.4 | 0.4 | 59* | 57*
O=C(CC(SCCO)c1ccc2c(c1)OCO2)c1cccs1 (stereo unspecified) | -9 | 1 | 0 | 0.1 | 95* | 100*
CCCC1=C(C(=O)OCC)C(c2cc(Cl)cc(OC)c2OCC(=O)OCC)NC(=O)N1 (stereo unspecified) | 1 | 3 | 0.6 | 0.1 | 88* | 42
CC(=O)c1c(C)[nH]c(C(=O)OCC(=O)NCCc2ccc(F)cc2)c1C | 1 | -5 | 0.7 | 0.6 | 39 | 26
CCOc1c(Cl)cc(C(=O)Nc2ccccc2C(=O)O)cc1Cl | 89* | -12 | 1.1 | 0.4 | 59* | -5
N#Cc1cccc(-c2cn(S(=O)(=O)c3ccc(Cl)cc3)nc2N)c1 | -18 | 0 | 0.9 | 0.6 | 39 | 11
O=C(COC(=O)c1cc(-c2ccccc2Cl)nc2ccccc12)Nc1ncc(C(F)(F)F)cc1Cl | 4 | 6 | . | . | . | .
O=C(CN1C(=O)c2ccccc2C1=O)Nc1ccccc1C(=O)NC1CCCCC1 | 6 | -1 | 1 | 0.3 | 65* | -4
N#Cc1c(C(F)(F)F)cc(C2CC2)[nH]c1=O | -8 | -2 | 1 | 1.1 | -14 | -1
Cc1cc(C(F)(F)F)nn1CCCNC(=O)c1cnccn1 | 1 | 1 | 0.5 | 0.9 | 8 | 50*
Cc1nn(C)c(C)c1S(=O)(=O)N(CC(=O)NCCCOC(C)C)c1ccc(C(C)C)cc1 | -8 | -1 | 0.5 | 0.7 | 28 | 46
O=S(=O)(c1cccs1)N1CCN(C/C=C/c2ccccc2)CC1 | . | . | 0.1 | 0.3 | 74* | 86*
SMILES | Mac1 fbg inh | CD11b adhes enh | CYP2C19 act | CYP2C9 activ | CYP2C9 inh | CYP2C19 inh
Cc1cc(C)n(C(=O)CSc2ccc(Cl)cc2)n1 | -17 | 8 | 0.9 | 0.8 | 17 | 5
Cc1nc(-c2ccccc2)sc1C(=O)CSc1ccc(F)cc1 | 21 | 2 | 0.4 | 0.1 | 86* | 64*
COc1ccc2c(c1)c(C(O)CN1CCC(Cc3ccccc3)CC1)c(C)n2C (stereo unspecified) | -10 | 0 | 1 | 1 | 1 | 0
NNC(=O)c1cccc(O)c1 | 3 | -5 | . | . | . | .
Clc1ccc(-c2nc(NCCN3CCOCC3)c3ccccc3n2)cc1 | 2 | -5 | 0.8 | 0.5 | 50* | 20
CCN1CCN(c2ncnc3c2sc(=S)n3-c2ccccc2)CC1 | -2 | -2 | 0.9 | 0.9 | 12 | 10
Cc1ccc(N2CCN(S(=O)(=O)c3ccc(F)c(C)c3)CC2)c(C)c1 | 31 | 1 | 0.2 | 0.1 | 91* | 84*
C=CCn1c(-c2cccc(OC)c2)nc2nc3ccccc3nc21 | . | . | 1 | 0.7 | 31 | 2
CCCCNC(=O)CSc1nc2cc(OC)c(OC)cc2c(=O)n1Cc1ccc(OC)cc1 | . | . | 0.7 | 0.3 | 68* | 34
CC1(C)CC(=O)C2=C(C1)OC(N)=C(C#N)C2Cc1ccccc1 (stereo unspecified) | 7 | 2 | 0 | 0.2 | 79* | 98*
C=CCn1c(SCC(=O)NCc2ccc3c(c2)OCO3)nnc1C1COc2ccccc2O1 (stereo unspecified) | -1 | 0 | 0.4 | 0.5 | 53* | 65*
CCCCN(CCCNC(=O)c1ccc2nc(N3CCOCC3)sc2c1)Cc1ccccc1 | -4 | -5 | 0.9 | 1 | 0 | 8
CCOc1ccc(NC(=O)CN2CCN(CC(=O)c3ccc(OC)c(OC)c3)CC2)cc1 | -10 | -1 | 0.9 | 0.9 | 10 | 11
COc1ccc(-n2c(N)c(C(=O)NCC3CCCO3)c3nc4ccccc4nc32)c(OC)c1 (stereo unspecified) | -2 | -2 | 0.7 | 0.4 | 55* | 27
CN(C)Cc1c(O)ccc2oc(Cc3ccccc3)cc12 | -7 | -1 | 0.3 | 0.8 | 23 | 72*
Cc1ccc(NC2=C(Cl)C(=O)OC2OC(=O)c2ccco2)cc1 (stereo unspecified) | -4 | -3 | 0.5 | 0.1 | 91* | 50*
O=C(Nc1ccccc1)c1ccc(N2CCN(c3ccccn3)CC2)c(S(=O)(=O)N2CCOCC2)c1 | -17 | -2 | 0.1 | 0.1 | 91* | 92*
Cc1ccc2nc(N3CCN(S(=O)(=O)c4ccc5c(c4)OCCO5)CC3)c(C#N)cc2c1 | . | . | 0.3 | 0.5 | 50* | 70*
CCOc1ccc(CNC(=O)C2CCN(S(=O)(=O)CC)CC2)cc1OC | . | . | 1.1 | 1 | -4 | -7
O=C(CN(Cc1ccc(F)cc1)C(=O)C1CSC(=O)C1)NC1CCCCC1 (stereo unspecified) | . | . | 0.6 | 0.9 | 11 | 40
COc1ccc(OC)c(S(N)(=O)=O)c1 | -10 | 2 | 0.9 | 1 | 2 | 13
COc1ccccc1CN(Cc1nc2ccccc2c(=O)[nH]1)C(=O)Nc1ccccc1 | -20 | -1 | 0.6 | 0.8 | 24 | 36
Oc1csc(Cc2nc(-c3ccc(-c4ccccc4)cc3)cs2)n1 | -2 | 161* | 1 | 0.9 | 13 | 5

Assay outcomes deposited in PubChem by Sanford-Burnham Center for Chemical Genomics.
